The record followed here is ChEMBL document CHEMBL1201862, “PubChem BioAssay data set” (2004).

In all, about 400,000 compounds went through this assay and about 2,100 (0.53%) were called active. Another 14% or so got no clear call; they are omitted. How the calls were made is not given here. Only a selection was taken, and actives are over-represented in it overall.

Sequence of Ataxin-2 (Homo sapiens) (Q99700 whole entry): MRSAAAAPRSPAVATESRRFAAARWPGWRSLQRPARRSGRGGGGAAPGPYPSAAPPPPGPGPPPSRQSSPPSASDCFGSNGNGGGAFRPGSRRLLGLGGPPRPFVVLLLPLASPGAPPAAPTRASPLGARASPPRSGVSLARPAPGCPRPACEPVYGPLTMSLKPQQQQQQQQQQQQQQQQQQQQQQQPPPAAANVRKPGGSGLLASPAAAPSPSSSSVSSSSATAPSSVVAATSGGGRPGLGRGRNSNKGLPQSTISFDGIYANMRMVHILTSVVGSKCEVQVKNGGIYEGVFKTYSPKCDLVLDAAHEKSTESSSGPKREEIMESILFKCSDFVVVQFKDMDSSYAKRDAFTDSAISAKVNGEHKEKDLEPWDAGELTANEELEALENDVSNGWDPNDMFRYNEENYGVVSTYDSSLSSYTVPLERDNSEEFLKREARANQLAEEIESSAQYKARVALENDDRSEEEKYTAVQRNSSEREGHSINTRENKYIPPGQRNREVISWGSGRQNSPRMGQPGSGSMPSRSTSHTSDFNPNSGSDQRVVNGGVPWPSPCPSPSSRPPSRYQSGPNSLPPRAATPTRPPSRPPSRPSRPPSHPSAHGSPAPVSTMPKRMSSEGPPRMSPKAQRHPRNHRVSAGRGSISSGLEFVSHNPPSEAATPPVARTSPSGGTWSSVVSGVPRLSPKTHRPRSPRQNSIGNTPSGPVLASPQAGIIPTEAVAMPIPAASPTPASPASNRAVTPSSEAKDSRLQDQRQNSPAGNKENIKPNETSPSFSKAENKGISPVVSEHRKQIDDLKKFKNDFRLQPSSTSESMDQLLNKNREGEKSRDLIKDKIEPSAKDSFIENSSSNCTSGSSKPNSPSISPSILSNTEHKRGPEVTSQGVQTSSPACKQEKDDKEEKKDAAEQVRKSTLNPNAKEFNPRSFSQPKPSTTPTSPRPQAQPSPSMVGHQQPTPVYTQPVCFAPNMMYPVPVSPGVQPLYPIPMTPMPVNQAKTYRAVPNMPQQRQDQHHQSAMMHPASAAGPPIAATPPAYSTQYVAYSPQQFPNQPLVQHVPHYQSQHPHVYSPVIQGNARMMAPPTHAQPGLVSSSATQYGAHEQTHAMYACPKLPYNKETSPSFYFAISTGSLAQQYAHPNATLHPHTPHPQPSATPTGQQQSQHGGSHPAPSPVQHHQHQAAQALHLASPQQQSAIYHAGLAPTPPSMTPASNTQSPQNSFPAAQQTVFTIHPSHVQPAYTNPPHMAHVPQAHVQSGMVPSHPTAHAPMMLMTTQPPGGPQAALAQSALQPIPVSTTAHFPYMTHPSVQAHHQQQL

The assay has as its target Ataxin-2 (Homo sapiens) (UniProt Q99700). Put plainly: qHTS for Inhibitors of ATXN expression. The format is functional.
Take `Cc1nn(-c2ccccc2)c(N2CCCC2)c1/C=N/Nc1ccc(S(=O)(=O)Nc2ccccc2)cc1[N+](=O)[O-]`: the Potency is 31.6 µM (active).
`Cc1nc2c(sc(=S)n2Cc2ccco2)c(=O)n1CC(=O)Nc1ccc(F)cc1`: the Potency was 39.8 µM (active).
Turning to `CCCCNC(=O)COC(=O)c1c2c(nc3ccccc13)/C(=C\c1cccs1)CC2`, the Potency result is “inactive”.
As to `NC(=O)CC(NC(=O)c1ccc(Br)cc1)c1ccc(N2CCCCCCC2)c([N+](=O)[O-])c1` (centres undefined), the Potency was 31.6 µM (active).
On to `OC(COC(c1ccc(Cl)cc1)c1ccc(Cl)cc1)CN1CCc2ccccc2C1` (centres undefined), for which the Potency is 25.1 µM (active).
`COc1ccc(C(=O)N/N=C/c2cc3ccccc3nc2O)cc1`: the Potency result was “inactive”.
Consider `CC(C)c1ccc(NC(=O)c2cc(S(=O)(=O)NCc3ccccc3Cl)ccc2F)cc1`, for which the Potency was 28.2 µM (active).
`Cc1nn(Cc2ccc(Cl)cc2Cl)c(C)c1NC(=O)CCl`: the Potency was 25.1 µM (active).
Turning to `Nc1c(C(=O)N2CCCC2)sc2nc(-c3ccccc3)ccc12`, the Potency result is “inactive”.
Regarding `O=C(NCc1ccc(Cl)cc1)C1CCCN(C(=O)c2ccc(Cl)cc2)C1` (centres undefined), the Potency result is “inactive”.
Turning to `CCOc1ccc(S(=O)(=O)NCC(c2ccc3c(c2)OCO3)N2CCN(C)CC2)cc1` (centres undefined), the Potency entry is “inactive”.
As for `Cc1ccc2nc(N3CCC(C(=O)O)CC3)nc(-c3ccccc3)c2c1`, the Potency entry is “inactive”.
In the case of `COc1ccc2c(c1)cc(C(=O)N/N=C/c1c(O)c(C(=O)O)cc3ccccc13)n2C`, the Potency entry is “inactive”.
Next, `O=C(Oc1ccc2c(-c3ccccc3)cc(=O)oc2c1)C1CCCCC1`: “inactive”.
For the molecule `CCOCCCn1c(=N)c(C(=O)NC(C)c2ccccc2)cc2c(=O)n3cc(C)ccc3nc21` (centres undefined), the Potency entry was “inactive”.
As to `c1cncc(-c2nnc(-c3cccnc3)nn2)c1`, the Potency was 35.5 µM (active).
With `N=c1c(C(=O)NCc2ccc(F)cc2)cc2c(=O)n3ccccc3nc2n1CC1CCCO1` (centres undefined), the Potency entry was “inactive”.
`CCOC(=O)/C(C#N)=C(C)/C=C1\Sc2ccccc2N1CC`: the Potency entry was “inactive”.
With `COc1cccc(C(=O)NNS(=O)(=O)c2ccccc2)c1`, the Potency result is “inactive”.
For `Cc1noc(C)c1COC(=O)c1cc(S(=O)(=O)N2CCOCC2)ccc1F`, the Potency result was “inactive”.
Next, `COC1=CC(=O)C(C2CC(=O)c3c(O)cc(O)cc3O2)=CC1=O` (centres undefined): 33.6 µM (active); `CCCCn1c(N)c(N(CCC(C)C)C(=O)c2ccc(-c3ccc([N+](=O)[O-])cc3)o2)c(=O)[nH]c1=O`: 20 µM (active); `COc1cc(/C=C2\C(=N)N3N=C(CC(=O)N4CCOCC4)SC3=NC2=O)cc(OC)c1O`: “inactive”.
Next, `CCc1nc2ccc(C(=O)N3CCN(c4cc(C)ccc4C)CC3)cc2nc1CC`: “inactive”.
`CCCCN1C=C(C(=O)OC)C(c2ccccc2Cl)C(C(=O)OC)=C1`: the Potency result is “inactive”.
Take `CCCCCCCN(c1ccccc1)[C@@H]1C[C@H]2CCCC(=O)N3CC[C@@H](C1)[C@@H]23`: the Potency is 35.5 µM (active).
Regarding `COc1ccc(-c2csc(NC(=O)c3c(C)noc3C)n2)cc1OC`, the Potency entry was “inactive”.
For `Cc1c(O)ccc2c(CN3CCN(CCO)CC3)cc(=O)oc12`, the Potency entry is “inactive”.
Next, `c1ccc(-c2nc(CN3CCN(c4ccccn4)CC3)c[nH]2)cc1`: “inactive”; `O=C(Cc1ccc(Cl)cc1)NCCc1ccc(F)cc1`: “inactive”.
As for `Brc1ccccc1-c1nnc(SCc2nc3ccccc3s2)o1`, the Potency entry is “inactive”.
For the molecule `CC(C)(C)[S+]([O-])N1Cc2cc(C(=O)NCc3ccc(Oc4ccccc4)cc3)nc(-c3cccc(-c4cc5ccccc5o4)c3)c2[C@H]1CCO` (some centres undefined), the Potency was 35.5 µM (active).
Next, `N=c1c(C(=O)NCC2CCCO2)cc2c(=O)n3ccccc3nc2n1Cc1cccnc1` (centres undefined): “inactive”; `Cc1cc(C)c2c(N)c(C(=O)Nc3nccs3)sc2n1`: “inactive”; `Nc1cccc2c1C(=O)N(C(=O)c1cccc(S(=O)(=O)N3CCCCCC3)c1)C2=O`: “inactive”.
Take `COc1ccc(-c2csc(/C(C#N)=C/Nc3cc4oc5ccccc5c4cc3OC)n2)cc1`: the Potency entry is “inactive”.
Regarding `CCOC(=O)N1CCc2[nH]c3ccc(C)cc3c2C1`, the Potency result is “inactive”.
Next, `CCN(C(=O)CSc1nc2n[nH]c(C)c2c(=N)n1-c1cccc(OC)c1)c1cccc(C)c1`: 22.4 µM (active); `Cc1ccc(N2C(=O)c3cccc4c(N5CCN(C)CC5)ccc(c34)C2=O)c2cccnc12`: “inactive”; `CCOc1ncccc1C(=O)N(CC)CC(=O)NCc1ccc(Cl)cc1`: “inactive”.
For the molecule `Cc1ccc(S(=O)(=O)C(C#N)c2nc3ccccc3nc2N2CC(C)OC(C)C2)cc1C` (centres undefined), the Potency result is “inactive”.
For the molecule `OCCCc1nc2n(n1)C(c1ccccc1)C=C(c1ccc(F)cc1)N2` (centres undefined), the Potency entry is “inactive”.
For the molecule `CCCc1cc(=O)oc2cc(O[C@@H]3O[C@H](CO)[C@@H](O)[C@H](O)[C@H]3O)ccc12`, the Potency result is “inactive”.
In the case of `CCOC(=O)C1CCN(C(=O)c2cc3c(=O)n4ccccc4nc3n2C)CC1` it was “inactive”; in that of `COCCn1c(=N)c(C(=O)NC(C)c2ccccc2)cc2c(=O)n3cc(C)ccc3nc21` (centres undefined), “inactive”.
Consider `O=S1(=O)C=C(Sc2nc3cc(Cl)ccc3o2)c2ccccc21`, for which the Potency is 10 µM (active).
Next, `COC(=O)Cc1c(C)c2ccc(O)c(CNCc3ccc(OC)c(OC)c3)c2oc1=O`: “inactive”; `CC(C)N(Cc1ccccc1)C(=O)COC(=O)c1cnc(Cl)c(Cl)c1`: 39.8 µM (active).
On to `CC(c1ccccc1)N(C)C(=O)CN1CCN(S(=O)(=O)c2ccc3c(c2)OCCCO3)CC1` (centres undefined), for which the Potency entry was “inactive”.
`CCn1cc(C(=O)N(C)Cc2ccc(OC(F)F)cc2)c(=O)c2ccc(C)nc21`: the Potency entry was “inactive”.
Take `Cc1ccc(C)c(OCCn2nnc3ccccc32)c1`: the Potency result is “inactive”.
`CC(=O)Nc1ccc(S(=O)(=O)Nc2nc(C)cc(-n3nc(C)cc3C)n2)cc1`: the Potency entry was “inactive”.
Next, `O=C(O)c1ccc(COc2ccc3ccccc3c2/C=C2/NC(=O)N(Cc3ccc(F)cc3)C2=O)cc1`: “inactive”; `Clc1cccc2c1CCN(Cc1nc(-c3cnccn3)no1)C2`: “inactive”.
In the case of `O=C1OCCN1C(=O)[C@H]1[C@H](c2ccc(F)cc2)C(c2cccc(Cl)c2)=NN1c1ccc(Br)cc1`, the Potency entry was “inactive”.
For the molecule `Cc1cc(Oc2nc3c(C)cccn3c(=O)c2/C=C(\C#N)S(=O)(=O)c2ccccc2)ccc1Cl`, the Potency was 39.8 µM (active).
Take `Oc1ccccc1C=NN=Cc1c(O)ccc2ccccc12`: the Potency entry was “inactive”.
`COc1cc(/C=C(/C#N)c2nc3ccccc3[nH]2)ccc1OCC(=O)Nc1ccccc1C(C)C`: the Potency result is “inactive”.
For `CC1(Cc2cccc(C(F)(F)F)c2)C(=O)Nc2ccc(-c3ccc(F)c(Cl)c3)cc21` (centres undefined), the Potency is 39.8 µM (active).
In the case of `COc1ccc(C(=O)c2sc3nc(C)cc(-c4cccs4)c3c2N)cc1` it was “inactive”; in that of `CSc1nc(N2CCN(c3ccccc3Cl)CC2)c2ccccc2n1`, “inactive”; in that of `Cn1cc(C(=O)N2CCN(c3cccc(C(F)(F)F)c3)CC2)c2c3ccccc3n(C)c2c1=O`, 31.6 µM (active).
Consider `COc1cccc2c1c(NC(=O)c1cc(C)on1)nn2C`, for which the Potency entry is “inactive”.
With `CCOC(=O)C1=NOC2(C1)C(=O)Nc1ccc(OC(F)(F)F)cc12` (centres undefined), the Potency is 39.8 µM (active).
Next, `O=C(O)c1ccc(OS(=O)(=O)c2cccc(C(F)(F)F)c2)cc1`: “inactive”; `O=C(Nc1ccc(-c2csc(Nc3cccc(C(F)(F)F)c3)n2)cc1)c1cccc(C(F)(F)F)c1`: 20 µM (active); `Cc1cc(-c2nc(-c3ccncc3)no2)ccc1[N+](=O)[O-]`: “inactive”.
Take `Nc1c(C(=O)NCc2ccc(Cl)cc2)sc2nc3c(c(C(F)(F)F)c12)CCC3`: the Potency entry is “inactive”.
For the molecule `Cc1ccc(S(=O)(=O)c2cc3cc(Br)ccc3oc2=O)cc1`, the Potency entry is “inactive”.
For the molecule `O=C(NCC(O)c1ccc([N+](=O)[O-])cc1)C1CCCCC1` (centres undefined), the Potency result is “inactive”.
In the case of `COC(=O)c1sc(-c2ccc(C(C)(C)C)cc2)cc1NC(=O)/C=C/C(=O)O` it was 39.8 µM (active).
In the case of `O=C(CSc1nnc(NC(=O)C2CC2)s1)NCc1cccs1` it was “inactive”.
In the case of `COc1ccccc1Nc1nc2cc(C)ccc2cc1C#N` it was “inactive”; in that of `COCCNC(=O)c1c(N)n(/N=C/c2cccs2)c2nc3ccccc3nc12`, “inactive”; in that of `CN(C)c1ccc(/C=N/NC(=O)c2ccc3[nH]cnc3c2)cc1`, “inactive”.
On to `CCN(C(=O)COC(=O)c1cc(-c2ccc(C)o2)nc2ccccc12)C1CCS(=O)(=O)C1` (centres undefined), for which the Potency result was “inactive”.
In the case of `COCCN(CCOC)C(=O)CSc1ccc(S(=O)(=O)N2CCN(C)CC2)cn1` it was “inactive”; in that of `Cc1ccc(CC2(OCCN(C)C)CCC(C(C)(C)C)CC2)cc1` (centres undefined), 42.3 µM (active); in that of `CC(Nc1nc(-c2ccc(F)cc2)cs1)c1nc2cc(Cl)c(Cl)cc2n1CCCO` (centres undefined), 39.8 µM (active).
On to `CCOc1cc(/C=C2\COc3ccccc3C2=O)cc(Br)c1OCC(=O)N(C)C`, for which the Potency is 28.2 µM (active).
Next, `COc1cccc2c1C(=O)c1c(O)c3c(c(O)c1C2=O)CC(O)(C(C)=NNC(=O)c1ccc(Cl)c(Cl)c1)CC3OC1CC(N)C(O)C(C)O1` (centres undefined): 2.67 µM (active); `CCN(CC)c1ccc2c(C)c(CN3CCOCC3)c(=O)oc2c1`: “inactive”; `CCOc1ccc2nc(N3C(=O)/C(=C/c4ccc(Cl)cc4)NC3=S)sc2c1`: “inactive”.
Take `OC[C@@H]1[C@@H](c2ccc(Cl)cc2)C(c2cccc(Cl)c2)=NN1c1ccccc1`: the Potency entry was “inactive”.
With `CCOC(=O)c1c2ccc(OCC(=O)NN)cc2n2ccccc12`, the Potency entry was “inactive”.
Regarding `COc1ccc(-n2cc(-c3ccccc3)c3c(NCCCN4CCOCC4)ncnc32)cc1`, the Potency result was “inactive”.
Take `CCCc1cc(NCCOCCO)n2c(nc3ccccc32)c1C#N`: the Potency entry is “inactive”.
In the case of `CC[C@@H]1CC=C[C@H]2[C@H]1C(=O)N(Cc1ccccc1)[C@H]2c1ccoc1` it was 35.5 µM (active).
For the molecule `CN(C)CCCN(C(=O)CCOc1ccccc1)c1nc2c(F)cccc2s1`, the Potency is 22.4 µM (active).
With `CCN(CC)c1ccc(/C=N/NC(=O)c2nnn(-c3nonc3N)c2-c2ccc(C)cc2)cc1`, the Potency result was “inactive”.
For `CC(=O)Oc1c(-c2ccco2)oc2ccccc2c1=O`, the Potency entry is “inactive”.
Consider `O=C(COC(=O)/C=C/c1ccccc1)NCCC1=CCCCC1`, for which the Potency result was “inactive”.
Regarding `O=C(O)CSc1nnc(-c2cccc(S(=O)(=O)N3CCOCC3)c2)n1-c1ccc(F)cc1`, the Potency entry was “inactive”.
Consider `COc1ccc(C2C=C(c3ccccc3)Nc3nc(NC(=O)c4ccc(C)cc4)nn32)cc1` (centres undefined), for which the Potency entry was “inactive”.
On to `CCc1nc2c(OCCC3CCCCC3)cccn2c1N(C)C(=O)C1CC1`, for which the Potency is 35.5 µM (active).
For the molecule `Cc1cc(C)n2nc(SCC(=O)Nc3ccc(F)c(F)c3F)nc2n1`, the Potency result is “inactive”.
In the case of `CCN=C(S)NCc1ccc2[nH]c(C)cc2c1` it was “inactive”; in that of `CCN1CCN(c2cc(C)c3cc(NC(=O)c4cc(Br)ccc4Cl)ccc3n2)CC1`, 31.6 µM (active).
As for `COc1cccc2sc3cc(NCc4ccc(C)o4)ccc3c(=O)c12`, the Potency result was “inactive”.
On to `Cc1ccc(/C=C2/SC(=S)N(CCC(=O)N3CCN(C)CC3)C2=O)cc1`, for which the Potency was 11.9 µM (active).
In the case of `CC(=O)c1ccccc1NC(=O)COC(=O)CN1C(=O)C2CCCCC2C1=O` (centres undefined) it was “inactive”; in that of `Clc1ccc2c(N/N=C/c3cccc(Br)c3)ccnc2c1`, 25.1 µM (active); in that of `N#Cc1c(N)n(Cc2ccccc2)c(=O)c2cc([N+](=O)[O-])ccc12`, “inactive”.
On to `Brc1ccccc1OCCCN1CCCC1`, for which the Potency entry is “inactive”.
